The values below come from PubChem BioAssay AID376 (PDSP, 2006).

The campaign covered roughly 2,000 compounds. About 250 (12%) were called active. Many of the other results were omitted from the sample, so actives are more common in it than they were. Values without a mark were called inactive. Rule as the data show it: active = hERG blockade below about -20% or above about 20%; inactive = in between.

This test deals with Voltage-gated inwardly rectifying potassium channel KCNH2 (Homo sapiens) (UniProt Q12809). The test can be described thus: modulators of KCNH2 ion channel function, cellular (AID 376).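 Also: 0% = buffer alone and 100% = reference blocker.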 The note with it: hERG-expressing cells, channel activity single-concentration screen; concentration not given here.
Voltage-gated inwardly rectifying potassium channel KCNH2 (Homo sapiens), sequence (Q12809 whole entry, looked up): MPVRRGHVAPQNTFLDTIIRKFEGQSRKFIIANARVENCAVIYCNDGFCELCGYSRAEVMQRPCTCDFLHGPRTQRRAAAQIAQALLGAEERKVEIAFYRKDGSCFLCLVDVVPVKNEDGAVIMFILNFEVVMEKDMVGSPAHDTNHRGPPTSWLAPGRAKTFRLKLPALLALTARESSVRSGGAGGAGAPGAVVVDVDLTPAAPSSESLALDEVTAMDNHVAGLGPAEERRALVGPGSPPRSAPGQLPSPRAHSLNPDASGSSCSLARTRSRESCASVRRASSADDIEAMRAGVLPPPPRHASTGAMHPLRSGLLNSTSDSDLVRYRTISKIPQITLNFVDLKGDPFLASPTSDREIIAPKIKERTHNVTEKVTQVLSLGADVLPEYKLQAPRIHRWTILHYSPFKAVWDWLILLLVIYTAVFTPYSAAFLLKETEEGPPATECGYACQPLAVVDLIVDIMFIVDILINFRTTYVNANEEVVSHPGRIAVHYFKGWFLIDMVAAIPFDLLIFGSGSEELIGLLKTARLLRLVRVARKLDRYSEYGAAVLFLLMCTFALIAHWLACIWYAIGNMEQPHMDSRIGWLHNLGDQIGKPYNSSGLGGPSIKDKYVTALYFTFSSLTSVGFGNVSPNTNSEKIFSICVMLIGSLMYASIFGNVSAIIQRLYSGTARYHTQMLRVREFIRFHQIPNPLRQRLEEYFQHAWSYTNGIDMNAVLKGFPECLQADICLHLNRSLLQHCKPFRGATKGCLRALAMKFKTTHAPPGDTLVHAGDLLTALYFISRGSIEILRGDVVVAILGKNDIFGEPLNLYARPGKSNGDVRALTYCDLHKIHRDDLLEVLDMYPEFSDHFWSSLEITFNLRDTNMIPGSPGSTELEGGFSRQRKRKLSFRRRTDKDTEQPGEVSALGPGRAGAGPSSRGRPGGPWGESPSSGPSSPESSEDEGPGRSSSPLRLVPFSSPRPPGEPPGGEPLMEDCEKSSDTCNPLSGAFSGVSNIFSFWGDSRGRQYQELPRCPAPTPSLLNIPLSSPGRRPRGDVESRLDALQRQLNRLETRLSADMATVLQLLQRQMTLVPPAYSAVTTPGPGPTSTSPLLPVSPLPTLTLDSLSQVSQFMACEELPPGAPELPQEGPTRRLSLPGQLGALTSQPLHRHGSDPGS
In the case of `O=C(O)C1CCCCC1C(=O)Nc1nc2ccccc2[nH]1` (stereo not given), the hERG blockade is 28.5% (active).

Turning to `Cc1nnc(S(=O)(=O)c2ccc(N=Nc3c(N)nc(N)nc3N)cc2)s1`, the hERG blockade is -0.733%. Next, `C[N+](C)(C)c1nc(N)nc2c1ncn2C1OC(CO)C(O)C1O` (stereo not given): 13.1%; `C=CCC(C(=O)O)c1ccccc1` (stereo not given): -1.33%; `O=C(CSc1nc2ccccc2s1)c1sc2sc3ccccc3[n+]2c1O`: 1.71%. In the case of `CCCCCC(O)C1C(=O)OC(C)C(O)C=CC=CC=CC=CC=C(C)C(O)CC(O)CC(O)CC(O)CC(O)CC(O)CC1O` (stereo not given), the hERG blockade is -9.84%. The figure for `CCCC1c2c(ccc3ccccc23)Oc2ccc3ccccc3c21` is 16.8%.

In the case of `CCCC(c1cc(C(C)(C)C)c(O)cc1C)c1cc(C(C)(C)C)c(O)cc1C`, the hERG blockade was 4.17%. Next, `CCN1CCC(O)(C(C(=O)O)c2ccccc2)CC1` (stereo not given): 4.76%; `O=C(O)C=CC=Cc1ccc2c(c1)OCO2`: -8.5%.

Take `N=C(N)c1ccc(N=Nc2c(O)ccc3c2[nH]c2ccccc23)cc1`: the hERG blockade is -25.6% (active). For `Cc1ccc(NC(=O)c2ccccc2C(=O)O)cc1C`, the hERG blockade was 0.447%.

As to `Oc1ccc(Cn2c(-c3ccc(O)cc3)nc3ccccc32)cc1`, the hERG blockade was 9.19%. Take `CN(CC(=O)O)Cc1oc(CO)cc(=O)c1O`: the hERG blockade was -29.8% (active). Take `O=C1c2ccccc2C(=O)c2c1ccc(C(=O)O)c2-c1ccc2ccccc2c1`: the hERG blockade was 66.5% (active). The figure for `NC(CSC(=O)c1ccccc1)C(=O)O` (stereo not given) is 8.51%. The figure for `O=C(O)c1ccc(Nc2ccnc3cc(Cl)ccc23)cc1O` is -3.15%; for `CC1OC(O)C(O)C(O)C1O` (stereo not given) it is 8.47%. The figure for `C=C(C)COc1ccc2c(c1)CCC1C2CCC2(C)C(=O)C(=NO)CC12` (stereo not given) is 0.877%.

Take `CC(CCC(=O)O)C1CCC2(C)C3C(=O)CC4C(C)(C)C(O)CCC4(C)C3C(=O)CC12C` (stereo not given): the hERG blockade is 2.84%. As for `Cc1cn(C2CC(N=[N+]=[N-])C(CO)O2)c(=O)[nH]c1=O` (stereo not given), the hERG blockade was 9.12%. Next, `Nc1n[nH]c2ccccc12`: 0.624%; `Cn1cnc([N+](=O)[O-])c1Sc1nc(N)nc2c1ncn2Cc1ccccc1`: 37% (active); `OC(CC1CCCCN1)c1ccc2c(c1)oc1ccccc12` (stereo not given): 4.42%. The figure for `COc1nc(N)nc2c1ncn2C1CC(O)C(CO)O1` (stereo not given) is 12%; for `COc1ccc(C[N+](C)(C)N)cc1OC` it is -25.5% (active). The figure for `CC(C)Cn1cnc2c(SCc3ccccn3)nc(N)nc21` is -2.95%; for `S=C1SCN(C2CCCCCCCCCCC2)CN1C1CCCCCCCCCCC1` it is 0.139%. Turning to `NC(=[SH+])[N-]N=Cc1ccccn1.O=S(=O)([O-])O.[Fe]`, the hERG blockade is 8.22%.

Consider `O=C(O)c1ccc(SSc2ccc(C(=O)O)cn2)nc1`, for which the hERG blockade was -6.71%. Consider `Cc1cc(C)nc(SCCc2cccc[n+]2C)n1`, for which the hERG blockade is 71.5% (active).

`N#CC(=CNc1ccccn1)C(=O)C1CC1`: the hERG blockade is 0.609%. On to `Nc1ncnc2nc[nH]c12.Nc1ncnc2nc[nH]c12.[Cl][Pt]([Cl])([Cl])[Cl]`, for which the hERG blockade was 0.497%. Next, `Oc1c(Cl)cc(C(c2cc(Cl)c(O)c(Cl)c2)C(c2cc(Cl)c(O)c(Cl)c2)c2cc(Cl)c(O)c(Cl)c2)cc1Cl`: 25.7% (active). Next, `NC(=O)SCC(=O)Nc1ccc2ncccc2c1`: 8.17%; `CC[N+](C)(CC)CCN1C(=O)c2ccccc2S1(=O)=O`: -0.137%. Next, `O=C(NCc1cccs1)OC1CC2CCC1C2` (stereo not given): -2.2%. In the case of `CC(N)(Cc1c[nH]c2ccccc12)C(=O)O` (stereo not given), the hERG blockade is -24.5% (active). On to `O=C1CCC(c2ccccc2)=NN1c1nc2ccccc2s1`, for which the hERG blockade is -9.74%. Next, `NC1C2C(CC(=O)O)OCC=C3CN4CCC1(C(=O)C(=O)O)C4CC32` (stereo not given): 13%; `c1cnc2c(c1)ccc1cccnc12`: 56.6% (active).

As to `O=C(O)CCC(=O)c1ccc2sc3ccccc3c2c1`, the hERG blockade is -5.18%.

`Clc1cc2c(c(CSC3=NCN(CC4CC4)CN3)c1)OCOC2`: the hERG blockade is 8.37%. `CCn1c(CCCc2nc3c([nH]2)c(=O)n(C)c(=O)n3C)nc2c1c(=O)n(C)c(=O)n2C`: the hERG blockade is 25.2% (active).

Consider `OCC1OC(O)C(N=Cc2ccc3c(c2)OCO3)C(O)C1O` (stereo not given), for which the hERG blockade was -14.8%. Next, `Cc1ccc(S(=O)(=O)N2CCC(C(=O)O)(c3ccccc3)CC2)cc1`: -1.68%; `NCCNC(=S)S`: 5.6%. Next, `c1ccc(-c2cc(-c3cc(-c4ccccn4)[nH]n3)n[nH]2)nc1`: 6.68%.

For `Oc1ccc(Cl)cc1Sc1cc(Cl)ccc1O`, the hERG blockade was 36.8% (active). Next, `CC(C)(C)c1ccc(OCC(=O)O)c(Cl)c1`: -5.3%; `COC1C=COC2(C)Oc3c(C)c(O)c4c(O)c(cc(O)c4c3C2=O)NC(=O)C(C)=CC=CC(C)C(O)C(C)C(O)C(C)C(OC(C)=O)C1C` (stereo not given): 8.1%; `CN(CCO)Cc1ncccc1O`: -0.376%. Take `NC(N)=Nc1ccc(-c2ccc(N=C(N)N)cc2)cc1`: the hERG blockade was -0.0188%. As for `O=C(O)c1ccccc1C(=O)c1ccc2c(c1)Cc1ccccc1-2`, the hERG blockade is -16.1%.

In the case of `N#CC(C#N)=NNc1ccc2cn[nH]c2c1`, the hERG blockade is -4.08%. Take `O=C(O)c1c(-c2c3ccc(=O)cc-3oc3cc(O)ccc23)cc2ccccc2c1-c1ccccc1`: the hERG blockade was 11.7%. On to `Cc1cc(=Nc2ccc3c(c2)c(N)cc(C)[n+]3C)nc(N)n1C`, for which the hERG blockade was 30.2% (active). For `CN(CCc1ccccn1)c1ccc2c(c1)Cc1ccccc1-2`, the hERG blockade is 20.3% (active). The figure for `Cn1c(=S)c2[nH]c(SCCN3C(=O)c4ccccc4C3=O)nc2n(C)c1=O` is 13.4%; for `N#CC(C#N)=CNCCN1CCN(C=C(C#N)C#N)CC1` it is -5.6%; for `Cc1cc(C(=O)CSC(=S)SC(C)(C)C)ccc1Cl` it is 8.12%. Next, `CN(C)S(=O)(=O)c1nc(Cl)c2[nH]cnc2n1`: -2.43%; `O=[N+]([O-])c1ccc2c(N=Nc3ccc4ccccc4c3O)c(O)cc(S(=O)(=O)O)c2c1`: 23.1% (active). Next, `COC(=O)C1C(OS(=O)(=O)O)CCC2CN3CCc4c([nH]c5ccccc45)C3CC21` (stereo not given): -1.73%. On to `COc1cccc2c1C(CO)N1C(C#N)C3CC(C(=O)O)C(C1C2)N3C` (stereo not given), for which the hERG blockade is -24.5% (active).

`CS(=O)(=O)N(CC(=O)O)Cc1ccccc1`: the hERG blockade is 12.2%.

As to `CC1Oc2ccc(C(=O)CC(C(=O)O)c3ccc4c(c3)OCO4)cc2O1` (stereo not given), the hERG blockade was -27.6% (active). The figure for `CN(C)CCNc1ccccn1` is 5.77%; for `Cc1ccc(N=Nc2c(O)c3ccccc3[nH]c2=O)c(S(=O)(=O)N(C)C)c1` it is 7.5%.

For `CC(C)(C)C(=O)C(C(c1ccccc1)N1CCOCC1)N1CCOCC1` (stereo not given), the hERG blockade was 18.3%. Regarding `CN(C)CN1C(=O)SC(=C2C(=O)N(CN(C)C)c3ccccc32)C1=O`, the hERG blockade is -4.39%. `O=C(O)Cc1[nH]cnc1C(=O)O`: the hERG blockade is -3.29%. As for `Cc1ccc(N=Nc2c(O)ccc3cc(S(=O)(=O)O)ccc23)cc1`, the hERG blockade is 31% (active). The figure for `C[N+](C)(C)c1ncnc2c1ncn2C1CCCCO1` (stereo not given) is -24.9% (active); for `Oc1ccccc1C(Sc1nc2ccccc2s1)Sc1nc2ccccc2s1` it is -6.16%. Next, `CSc1ccc2c(c1)N(CCCN(C)C)c1ccccc1S2`: 90.6% (active); `O=C1c2cc([N+](=O)[O-])ccc2-c2ccc3c4ccc5c6c(ccc(c7ccc1c2c73)c64)C(=O)c1cc([N+](=O)[O-])ccc1-5`: 12.2%.

`SC1CCCN(Cc2ccccc2)C1` (stereo not given): the hERG blockade is 10.8%.

On to `O=C(CSc1ncnc2nc[nH]c12)c1ccccc1`, for which the hERG blockade is -4.94%. The figure for `CC12CCC(O)CC1CCC1C2CCC2(C)C(c3cc(C(F)(F)F)n[nH]3)CCC12` (stereo not given) is 8.14%. The figure for `Cc1ccc(S(=O)(=O)NC(CO)C(=O)O)cc1` (stereo not given) is 23.3% (active); for `C[N+](C)(C)CCN(Cc1cccs1)c1ccccn1` it is 39.5% (active); for `CC1(C)N=C(N)N=C(N)N1c1cccc(OCc2cccc([N+](=O)[O-])c2)c1` it is -1.1%. On to `O=C=Nc1ccc(Cc2ccc(N=C=O)cc2)cc1` (tested in a mixture with another compound), for which the hERG blockade is 20% (active). Next, `CC(=Cc1ccc(Cl)cc1)C(C)(C)C(=O)O`: -2.46%; `CC(CN(C)C)C(=O)c1ccccc1C(=O)O` (stereo not given): 0.354%; `O=C(c1no[n+]([O-])c1C(=O)c1csc2ccccc12)c1csc2ccccc12`: 18.4%. In the case of `O=C1CC2OCC=C3CN4CCC5(C(=O)O)C(N1)C2C3CC45` (stereo not given), the hERG blockade was -10.2%. Next, `Cn1ccnc1CC(C)(O)c1ccccc1` (stereo not given): -2.58%; `Cc1cc2ccc(OC(=O)c3ccc(N=C(N)N)cc3)cc2oc1=O`: 13.7%; `NC(C(=O)O)C(O)c1cnc[nH]1` (stereo not given): 2.25%. With `O=C(Oc1ccc2c(c1)CN(Cc1ccccc1)CO2)c1ccccc1`, the hERG blockade is 13%. The figure for `c1ccc(NCCSc2nc3ccccc3s2)cc1` is -0.231%; for `CC(=O)n1c(COS(C)(=O)=O)nc2ccccc21` it is 4.86%; for `CC(O)(c1ccccc1)c1nccc2ccccc12` (stereo not given) it is 0.101%. Take `CC(=N[O-])C(C)=N[O-].CC(=N[O-])C(C)=N[O-].CC(=N[O-])C(C)=N[O-].CC(=N[O-])C(C)=N[O-].[CH3-].[CH3-].[Co].[Co]`: the hERG blockade was 11.4%. `O=[N+]([O-])c1ccc2c(c1)S(=O)c1ccccc1-2` (stereo not given): the hERG blockade is 13.4%. In the case of `CC(C(=O)c1ccncc1)c1ccccn1` (stereo not given), the hERG blockade is -1.76%.

With `O=S(=O)(c1ccc(Br)cc1)N1CCN(S(=O)(=O)c2ccc(Br)cc2)CC1`, the hERG blockade was 11.5%.

`O=C(O)CC(C(=O)O)C1c2ccccc2-c2ccccc21` (stereo not given): the hERG blockade was 14.3%.
